SNCA viab count – reduces viability of HEK-293 SNCA reporter cells; HEK-293-SNCA-luc viability, GF-AFC fluorescence, 24 h; Potency, µM (titrated, usually from 57.1 µM), usual class: cytotoxic; 0.12% of 150,000 active; AID 1671193; note: nearly all actives have a fitted effect of over 30% in size
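Cytotoxicity counterscreen: after 24 h compound treatment of genome-edited SNCA-luciferase HEK-293 cells, live-cell protease substrate GF-AFC read by fluorescence after 30 min; activity scaled between DMSO (0%) and medium-only (-100%), curves Hill-fitted.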
KDM5B inhibitor – blocks human KDM5B histone demethylase activity; Q9UGL1; KDM5B demethylase, FDH-coupled NADH fluorescence (FDH is formaldehyde dehydrogenase); Potency, µM (doses to about 57.7 µM), actives largely listed as inhibitors; 2.6% of 220,000 active; note: nearly all actives have a fitted effect of over 70% in size
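Inhibition is measured as reduced NADH fluorescence generation from FDH coupling to formaldehyde release. Truncated KDM5BΔAP at 200 nM final acts on H3K4me3 peptide (12.5 µM in substrate mix) in pH 7.5 HEPES buffer with Tween-20, 30 min, room temperature.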
IP6K1 inhibitor – blocks human inositol hexakisphosphate kinase 1; Q92551; IP6K1 kinase, ADP-Glo luminescence, 2 h; hits give low values; activity change, % (series mostly up to about 58 µM); 0.81% of 140,000 active; AID 1645851; in the data active = activity change below about -25%
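ADP-Glo luminescence measures ADP made by human IP6K1 during a 2 h RT reaction with ATP/IP6 (mix at 1.3 mM/130 uM); top library doses 57.5 and 19.1 uM final.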
SNCA expr inhib – reduces expression of the alpha-synuclein gene. 0.17% of 140,000 active. Potency, µM (top dose mostly 57.2 µM), actives largely listed as inhibitors. AID 1671194. HEK-293 SNCA-luciferase knock-in, luminescence, 24 h; note: nearly all actives have a fitted effect of over 45% in size
Large screens that a line does not name were inactive; ! = a repeat was not active. An excerpt weighted towards active compounds, which were near 2.8% of everything screened. Unless noted, calls come from the whole dose curve; as a rule, active = well fitted curve in the direction sought with a large enough effect; inconclusive = small, poorly fitted or top-dose-only effect, or another doubt; inactive = no such curve, though single readings can be large; an effect the other way counts as inactive or inconclusive.

O=C1NCCCCCN(Cc2ccc(F)cc2F)[C@H]2CCC[C@@H]12	KDM5B inhibitor inconclusive
CCc1noc(-c2cccn3c(CNC(=O)c4ccc(OC)cc4)nnc23)n1	KDM5B inhibitor inconclusive
COc1cccc(CN2CCCC3(COc4ccccc4C(=O)N3)C2)c1 (configuration not stated)	KDM5B inhibitor 35.5µM
COc1ccccc1CN1CCNc2cnc(OCc3cccnc3)cc2C1	KDM5B inhibitor inconclusive
O=C(NCc1ccc2c(c1)OCO2)c1nc(-c2ccc(F)cc2)c2cnccn12	KDM5B inhibitor inconclusive
O=C(c1ccc(Cl)cc1)N1CC2(CCN(CC3CCCC3)C2)OCc2ccccc21 (configuration not stated)	none
Cc1cc(CNC(=O)c2cc(-c3ccccc3F)cc3c2OCCN3C)no1	KDM5B inhibitor 32µM, SNCA expr inhib inconclusive
O=C(NC1CCCCCC1)c1cc2c(F)cccc2s1	none (no result: SNCA viab count, IP6K1 inhibitor, SNCA expr inhib)
Cn1cc(CNc2ccc(-c3nc(CCCc4ccccc4)no3)cn2)cn1	KDM5B inhibitor 32µM
COc1cccc(-c2cc3c(=O)n(CCNC(=O)c4cc(F)cc(F)c4)ccn3n2)c1	none
CCCc1noc(-c2ccn3c(CNC(=O)c4cccnc4)nnc3c2)n1	KDM5B inhibitor 28.2µM
CC1=C[C@@H](CNC(=O)c2ccncc2)[C@H](C(C)C)C[C@H]1CC(=O)N1CCOCC1	none
COc1ccc(NC(=O)N2CCC(N3CC4CC(C3)[C@H]3CCCC(=O)N3C4)CC2)cc1OC (some centres not stated)	KDM5B inhibitor 25µM
O=C(Cn1cccc1-c1nc(-c2ccc(F)cc2)no1)Nc1cccc(Cl)c1	none
COc1cccc(CNC(=O)N[C@@H]2CN(c3ncccn3)C[C@H]2CN(C)C)c1	KDM5B inhibitor 28µM
O=C(C1CC(=O)N(c2n[nH]c3cccc(F)c23)C1)N1CCN(c2cccc(Cl)c2)CC1 (configuration not stated)	KDM5B inhibitor inconclusive
CC(C)NC(=O)N1CCNc2cnc(Nc3cccc(F)c3)nc2C1	KDM5B inhibitor 32µM
COC(=O)[C@@H]1Cc2c([nH]c3ccccc23)[C@H]2C[C@@H](NCCNC(C)=O)C[C@@H](c3ccc(C)cc3)N21	KDM5B inhibitor 28µM
Cc1ccc(CNC(=O)C2CN(S(=O)(=O)c3cccnc3)CC23CCCCC3)o1 (configuration not stated)	none
Cc1ccc(-c2nnc([C@H]3CCN(c4nccc(C(F)(F)F)n4)C3)o2)cc1	KDM5B inhibitor 20µM
CCOC(=O)c1nc2cc(C)c(C)cc2nc1NCCc1ccc(OC)c(OC)c1	none (no result: SNCA viab count, IP6K1 inhibitor, SNCA expr inhib)
O=c1[nH]nc(SCc2ccccc2Cl)n1-c1ccc2c(c1)OCCO2	none (no result: SNCA viab count, IP6K1 inhibitor, SNCA expr inhib)
O=C(NCc1cccs1)c1cc(-c2cccnc2)c2nncn2n1	KDM5B inhibitor 100µM
Cc1cccc(NC(=O)Nc2ccc(C)n(CC(=O)Nc3ccc(C)c(C)c3)c2=O)c1	none
COc1cccc(-c2nc(-c3c(C)noc3C)cc3[nH]c(C)cc23)c1OC	none
COC[C@@H]1CN(c2cnccn2)C[C@H]1C(=O)NCCc1cccnc1	KDM5B inhibitor 25µM, SNCA expr inhib inconclusive
C#CCOc1ccccc1CN1CCN(c2ncc(F)cn2)CC1	KDM5B inhibitor 28µM
O=C(CN1C(=O)NC(Cc2c[nH]c3ccccc23)C1=O)Nc1cccc(F)c1 (configuration not stated)	none (no result: SNCA viab count, IP6K1 inhibitor, SNCA expr inhib)
CN(C)Cc1nnc(C2CC(NC(=O)c3nc4ccccc4[nH]3)C2)n1C (configuration not stated)	KDM5B inhibitor 22µM
COc1ccc(NC(=O)C2(C)CCCc3cnc(N(C)C)nc32)cn1 (configuration not stated)	KDM5B inhibitor 35µM
Cc1ccc(-c2cc3c(=O)n(CCNC(=O)c4ccc5cc[nH]c5c4)ccn3n2)cc1C	KDM5B inhibitor 35µM
O=C1CCCN1CC1CCCN(Cc2cc(F)ccc2-n2cccn2)C1 (configuration not stated)	none
Cc1cn2nc(C(=O)NCc3cccc(C(F)(F)F)c3)cc2c(N2CCSCC2)n1	KDM5B inhibitor 28µM
Cc1nc2c(OCC(=O)OC(C)(C)C)cccn2c(=O)c1-c1cc(C)n(-c2ccc(Cl)cc2)n1	KDM5B inhibitor 28µM
O=C(C1CC(=O)N(c2n[nH]c3cccc(F)c23)C1)N1CCN(c2ccc(Cl)cc2)CC1 (configuration not stated)	KDM5B inhibitor 22.4µM
Cc1cc(CNC(=O)c2cc(-c3ccccc3C)cc3c2OCCN3C)no1	KDM5B inhibitor 35µM
CN1CCC2(C1)CN(CC1CC1)c1ccc(C(=O)Nc3ccccc3)cc12 (configuration not stated)	KDM5B inhibitor inconclusive
O=C(C1CCCN1C(=O)NC1CCCC1)N1CCC(c2nc3ccncc3[nH]2)CC1 (configuration not stated)	none (no result: KDM5B inhibitor)
c1ccc(N2CCN(c3cc4c(cn3)CN(Cc3ccncc3)CCN4)CC2)nc1	none
O=c1cc(CN2CCN(c3ccccc3)CC2)occ1OCc1ccccc1	none (no result: SNCA viab count, IP6K1 inhibitor, SNCA expr inhib)
c1cc(-c2noc([C@@H]3CCCN3Cc3ncc[nH]3)n2)cc(N2CCCC2)n1	KDM5B inhibitor 39.8µM
Cc1nc2c(OCC(=O)OC(C)(C)C)cccn2c(=O)c1-c1cc(C)n(-c2cccc(F)c2)n1	KDM5B inhibitor inconclusive
Cc1ccc2oc(C(=O)N[C@H]3COC[C@H]3Cc3cc(C)no3)c(C)c2c1	KDM5B inhibitor 16µM
Cc1nc(COc2ccc(C(=O)N3CCN(C4CCS(=O)(=O)C4)CC3)cc2)cs1 (configuration not stated)	none (no result: SNCA viab count, IP6K1 inhibitor, SNCA expr inhib)
Cc1cc(-c2cc3c(ccn3C(C)C)c(C(=O)NCc3c(C)cc(C)[nH]c3=O)n2)ccn1	none
O=C(Nc1cccc(F)c1)N1Cc2[nH]cnc2C[C@H]1c1nc(-c2ccc(Cl)cc2)no1	SNCA viab count inconclusive
Cn1cccc1CN1CCCCCNC(=O)[C@@H]2CCC[C@@H]21	none
O=C1COc2ccc(-c3cc(F)cc(F)c3)nc2CN1Cc1ccccc1	KDM5B inhibitor 32µM
O=C(O)CC[C@@H]1CN(c2cnccn2)CC[C@@H]1N1CCOCC1	KDM5B inhibitor inconclusive
COCC(=O)N[C@H]1CCN(C(=O)COC)[C@H](C(=O)N[C@H](Cc2c[nH]c3ccccc23)C(=O)OC)C1	KDM5B inhibitor 22µM
C#CCNC(=O)c1nc(-c2cccc(F)c2)c2cnccn12	KDM5B inhibitor 35µM
CCN1CCN(C(=O)CCC[C@@H]2[C@H]3CCCN4CCC[C@@H](CN2Cc2ccccc2)[C@@H]34)CC1	KDM5B inhibitor inconclusive
Cc1cccc(NC(c2cccc(Cl)c2)c2ccc3cccnc3c2O)n1 (configuration not stated)	KDM5B inhibitor inconclusive, SNCA expr inhib 8.9µM
Cc1ccccc1CN1Cc2nc(-c3ccc4c(c3)OCO4)ccc2OCC1=O	SNCA viab count inconclusive, KDM5B inhibitor 35.5µM
CC(=O)Nc1cccc(-c2ccc3c(n2)CN(Cc2ccccc2C)C(=O)CO3)c1	SNCA viab count inconclusive
CC1(C)CC(Nc2nccc(C(F)(F)F)n2)CC(C)(C)N1	none (no result: SNCA viab count, IP6K1 inhibitor, SNCA expr inhib)
CN(c1ccccc1)c1cc(=O)c2ccnc(Nc3cccnc3)c2o1	KDM5B inhibitor inconclusive
Cc1cccc2c(C(=O)N(C)C(C)Cc3ccccn3)cc(-c3cnc(N)nc3)nc12 (configuration not stated)	KDM5B inhibitor 32µM
C[C@]1(O)CCN(Cc2ccc(-c3ccccc3C#N)o2)C[C@@H]1O	KDM5B inhibitor 25µM

Screening data deposited in PubChem by National Center for Advancing Translational Sciences (NCATS).
